Test results reported in paper PMC4336329 (PLoS ONE, 2015).
The whole screen tested about 310,000 compounds, of which about 2,200 (0.71%) showed an effect of 50% or more. The effect is printed as a negative number. The list comes from a sample in which strong results are over-represented; it also holds similar structures and randomly drawn compounds.

Biological target: human ether-à-go-go-related gene (hERG) potassium channel (human, UniProt Q12809)
Experiment: primary screen, population patch clamp on CHO cells stably expressing hERG; higher = less effect of the substance
Description: Briefly, Chinese hamster ovary (CHO) cells stably expressing the hERG channel were dislodged from tissue culture flasks and dispensed into PPC plates. […] During the recording, background leak currents were estimated by a 100 ms step to -80 mV from an initial holding potential of -70 mV and subtracted from the subsequent current measurement. The campaign was conducted in two phases using slight differences in recording protocol. In the first phase, the initial voltage pulse used a 100 ms step to -30 mV from a holding potential of -70 mV, a 2 s conditioning step to +25 mV, and a 2 s test step to -30 mV. During the second phase of the screen, the potential during the conditioning step was raised to +45 mV. In both phases of the campaign, a secondary voltage pulse was applied using the same parameters as the second phase initial pulse. The initial and secondary pulses were applied in the absence of compound, and upon application of 1 μM and 10 μM test concentrations. Small molecule effects on hERG current density were quantified by […].

Chain of human ether-à-go-go-related gene (hERG) potassium channel (Q12809 whole entry, looked up): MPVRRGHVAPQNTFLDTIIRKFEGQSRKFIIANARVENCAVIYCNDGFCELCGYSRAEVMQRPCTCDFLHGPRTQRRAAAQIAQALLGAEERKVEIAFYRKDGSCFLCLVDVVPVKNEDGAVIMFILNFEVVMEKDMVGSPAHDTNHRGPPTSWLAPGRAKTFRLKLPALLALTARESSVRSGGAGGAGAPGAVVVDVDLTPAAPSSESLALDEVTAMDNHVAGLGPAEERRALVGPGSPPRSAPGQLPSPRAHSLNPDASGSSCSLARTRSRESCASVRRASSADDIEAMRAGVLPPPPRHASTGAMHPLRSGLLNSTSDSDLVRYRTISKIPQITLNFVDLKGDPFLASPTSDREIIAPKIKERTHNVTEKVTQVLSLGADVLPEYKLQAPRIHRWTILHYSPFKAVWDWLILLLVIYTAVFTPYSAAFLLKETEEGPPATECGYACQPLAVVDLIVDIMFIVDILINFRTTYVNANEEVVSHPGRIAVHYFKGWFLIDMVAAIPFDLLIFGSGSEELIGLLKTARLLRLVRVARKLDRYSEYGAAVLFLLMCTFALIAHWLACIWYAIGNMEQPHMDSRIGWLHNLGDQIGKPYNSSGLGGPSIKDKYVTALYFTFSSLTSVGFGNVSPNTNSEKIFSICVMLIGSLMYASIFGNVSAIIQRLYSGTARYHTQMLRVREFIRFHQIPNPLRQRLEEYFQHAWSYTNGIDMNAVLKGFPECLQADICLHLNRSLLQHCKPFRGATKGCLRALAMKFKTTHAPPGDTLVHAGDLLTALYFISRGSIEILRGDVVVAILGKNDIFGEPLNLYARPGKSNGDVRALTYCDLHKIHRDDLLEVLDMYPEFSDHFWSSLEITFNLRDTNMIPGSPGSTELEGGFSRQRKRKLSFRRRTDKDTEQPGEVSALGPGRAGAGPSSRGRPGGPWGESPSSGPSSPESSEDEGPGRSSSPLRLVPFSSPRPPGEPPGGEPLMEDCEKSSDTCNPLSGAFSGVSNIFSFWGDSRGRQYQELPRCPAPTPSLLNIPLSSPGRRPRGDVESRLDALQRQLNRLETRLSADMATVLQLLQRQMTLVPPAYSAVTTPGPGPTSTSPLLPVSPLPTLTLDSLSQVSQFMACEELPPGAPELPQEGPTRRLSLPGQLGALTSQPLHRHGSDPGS

SMILES | hERG current change (%, negative = inhibition) at 1uM [%]
Fc1ccc2[nH]c3c(NCc4ccccc4)ncnc3c2c1 | 15.4
O=C1/C(=C2\C(=O)N(Cc3ccc(F)cc3)c3ccccc32)SC(=S)N1CCS(=O)(=O)O | 10.6
CC(NC(=O)C1CCC1)c1ccc2c(c1)OCO2 (centres unmarked) | -3.43
C=CCNC(=O)c1ccccc1NS(=O)(=O)c1ccc(SC)cc1 | 10.5
CCCOc1ccc(C2C(C(=O)OC)=CN(CCOC)C=C2C(=O)OC)cc1 | -5.54
CCN(CC)CCNCC(=O)Nc1ccc(Cl)cc1C(=O)c1ccccc1.O=C(O)C(=O)O | -84.2
CCOC(=O)c1c(NC(=S)Nc2ccc(OCC)cc2)sc2c1CCN(C)C2 | -11
CCCN(CCC)CC(O)COc1ccccc1C(=O)Nc1ccccc1.Cl (centres unmarked) | -35.8
COc1ccc(-c2nn(-c3ccccc3)cc2/C=N/Nc2ccc3ccccc3n2)cc1OC | 7.59
COc1ccccc1C1CCN(Cc2ccc(Cl)c(Cl)c2)CC1 | 10.4
Br.N=C1c2ccccc2CN1NC(=O)C1CC1 | 7.71
O=Nc1c(O)[nH]c2ccc(Cl)cc12 | 4.46
Cc1ccc(S(=O)(=O)N2CCCC(C(=O)NNCC(=O)Nc3cc(F)ccc3F)C2)cc1 (centres unmarked) | -0.56
COc1cccc(CN2CCCC(C(=O)Nc3ccc(-c4cscn4)cc3)C2)c1 (centres unmarked) | -10.8
COc1cccc(C(=O)NC2CC3CCC(C2)N3Cc2ccccc2)c1 (centres unmarked) | -2.53
N#Cc1ccc(-c2ccc(OCC3CNC(=O)O3)cc2)cc1 (centres unmarked) | 8.74
C/C(=N/NC(=O)CN1CCN(Cc2ccccc2)CC1)c1ccc([N+](=O)[O-])cc1 | -72.9
Clc1ccc(-c2csc(N3CCN(c4ccccc4)CC3)n2)cc1 | 6.51
CCc1ccc(NC(=O)CCn2nc(C)c(S(=O)(=O)N3CCCCC3)c2C)cc1 | 4.67
COc1ccccc1N1CCN(C2CCCN(C(=O)CCC(=O)N(C)C)C2)CC1 (centres unmarked) | -3.24
O=C(CN1CCN(c2ccc(Cl)cc2)CC1)Nc1ccc(F)cc1 | -28.1
CCOc1ccc(CC(=O)NNC(=S)NC2CCCCC2)cc1OCC | 7.2
COc1cc(C(=O)OCC(=O)N2CCC(Cc3ccccc3)CC2)cc(OC)c1OC | 13.4

SMILES | hERG current change (%, negative = inhibition) at 1uM [%]
CC(=O)N1CCN(c2ccccc2NC(=O)Cc2ccc(Cl)cc2)CC1 | -17.2
O=C(/C=C/Nc1ccc(F)cc1F)c1cccs1 | 18.4
CCOc1ccc(CN2CCN(C3CCC3)CC2CCO)cc1 (centres unmarked) | 3.11
COC(=O)c1ccc(NC(=O)CCN2CCCCC2)cc1.Cl | -51
OCC1(Cc2ccccc2)CCCN(Cc2cn[nH]c2-c2ccccc2)C1 (centres unmarked) | 6.96
N=c1c(S(=O)(=O)c2ccccc2)cc2c(=O)n3ccccc3nc2n1CCCN1CCOCC1 | -42.5
O=C(C1CCCN(S(=O)(=O)c2ccccc2)C1)N1CCN(c2ccc(F)cc2)CC1 (centres unmarked) | -62.4
C/C(Cn1nc([N+](=O)[O-])cc1C)=N\NC(=O)COc1ccccc1[N+](=O)[O-] | 7.38
Cc1nc2sccn2c(=O)c1S(=O)(=O)N1CCN(c2ccc(F)cc2)CC1 | -23
COC(=O)c1[nH]c2ccc(C)cc2c1NC(=O)NC1CCCCC1 | 9.66
COc1ccccc1C1=NCc2nnc(CSC)n2-c2ccc(Cl)cc21 | 0.0726
Cc1cc(Cl)ccc1NC(=O)CN1CCN(C(=O)c2ccco2)CC1 | -57.1
O=C(c1ccc2c(c1)OCO2)C1CCCN(Cc2ccc3cccc(F)c3n2)C1 (centres unmarked) | -81.5
CC1CN(C(=O)CCC(=O)NCCCN2CCC(Cc3ccccc3)CC2)c2cc(Cl)ccc2O1 (centres unmarked) | -62.2
CCCCn1c(N)c(N(CC)C(=O)c2ccc(C#N)cc2)c(=O)[nH]c1=O | 14.4
CSc1ccccc1C(=O)C1CCCN(C(=O)CCc2cccnc2)C1 (centres unmarked) | 8.69
CCOc1ccc(S(=O)(=O)NCC(c2ccc3c(c2)OCO3)N2CCN(C)CC2)cc1 (centres unmarked) | -3.34
CNS(=O)(=O)c1cccc(C(=O)OCC(=O)c2cc3ccccc3o2)c1 | 21
CCN1CCN(C(=O)/C=C/c2ccc(C)cc2)CC1 | 4.54
Cc1cccc(CSc2nnc(-c3ccccn3)n2N)c1 | 9.76
Cc1ccc(CN2CCN(Cc3cccn3-c3ccccn3)CC2CCO)cc1 (centres unmarked) | -82.4
CCOC(=O)c1cc2c(=O)n3ccccc3nc2n(CCCOC)c1=NC(C)=O | -15.6
CCOC(=O)C1(CCc2ccccc2)CCN(Cc2cc(OC)c(OC)cc2OC)CC1 | -68.1

SMILES | hERG current change (%, negative = inhibition) at 1uM [%]
COc1ccc(-c2csc(N(CCCN(C)C)C(=O)c3ccc(C)cc3)n2)cc1.Cl | -17.2
COc1ccc(N(CC(=O)NC2CC3CCC2C3)S(=O)(=O)c2ccc(C)c([N+](=O)[O-])c2)cc1 (centres unmarked) | 10.2
CC1CC(C)CN(S(=O)(=O)c2ccc(Oc3ccc([N+](=O)[O-])cc3)cc2)C1 (centres unmarked) | 14.4
COc1ccc(-n2c(Cc3cccn3C)nnc2SCC(=O)Nc2cc(Cl)ccc2OC)cc1 | -50.9
CN(C)C(=S)NC(=NCc1ccc([N+](=O)[O-])cc1)c1ccccc1 | -60.3
O=C(NCCCN1CCN(CCCNC(=O)c2cccc(Cl)c2)CC1)c1cccc(Cl)c1 | -74.5
O=C(NCCS(=O)(=O)N1CCN(c2ccccc2F)CC1)C1CC(=O)N(c2ccccc2)C1 (centres unmarked) | 11.6
CC[n+]1ccccc1/C=C/Nc1ccccc1.[I-] | -5.67
CCN(CC)CCNC(=O)c1ccc(Cl)c(S(=O)(=O)N2CCCCCC2)c1.Cl | -52.2
CC(C)Cn1c(-c2ccc(F)cc2)n[nH]c1=S | 11.6
COc1ccc(C(=O)N2CCN(CCNC(=O)C(=O)Nc3ccc(Br)cc3)CC2)cc1 | -25.2
Cc1ccc(Cn2c(=N)c(C(=O)NCCN3CCOCC3)cc3c(=O)n4ccccc4nc32)cc1 | -8.25
CC(C)OC(=O)/C(=C\c1ccccc1)NC(=O)c1ccccc1 | 9.47
COc1ccc(C(CCNCc2ccccc2)c2ccc(F)cc2)cc1 (centres unmarked) | -17.7
COC(=O)C1=C(C)N(C)C(C)=C(C(=O)OC)C1c1ccc(F)c(Br)c1 | 6.36
C=CCOc1ccccc1CN1CCCCCC1 | 11.6
COc1ccc(N2CCN(c3nc(=S)n(-c4ccccc4)c(C)c3C(C)=O)CC2)cc1 | 10.2
COc1ccc2cc(C(=O)C3CCCN(Cc4cccc(C)n4)C3)ccc2c1 (centres unmarked) | 11.2
COC(=O)[C@H](C)NC(=O)Nc1ccc(C)c(C)c1 | 15.2
CCN(CC)c1ccc(/C=N/NC(=S)NC)c(O)c1 | 4.81
CCN(CC)CCCN(C(=O)c1ccco1)c1nc(-c2ccc(C)cc2)cs1.Cl | -90.2
O=C(Nc1ccc(C(=O)N2CCOCC2)cc1)c1cccs1 | 20.3
COc1cc(C)ccc1OCc1cc(C(=O)N(C)CCCN2CCOCC2)no1 | -7.67

SMILES | hERG current change (%, negative = inhibition) at 1uM [%]
CC(C)CCN1CCN(Cc2cccn2-c2ccccn2)CC1CCO (centres unmarked) | -36.6
Cc1cc(C)cc(NC(=O)CN2CCC(NC(=O)c3cccc(F)c3)CC2)c1 | 4.29
OCC1(Cc2ccccc2)CCN(Cc2cnn(-c3ccccc3F)c2)CC1 | -4.22
CNC(=O)C(=O)NCCN1CCN(C(=O)c2ccc([N+](=O)[O-])cc2)CC1 | 9.09
O=C(O)c1cccc(-n2cc(-c3cccc(C(F)(F)F)c3)cn2)c1 | 4.88
COc1ccc(CNCCc2ccc(Cl)cc2Cl)cc1 | 13.2
O=c1cc(O)c2c(=O)n(C3CCCCC3)c3ccccc3c2o1 | 10.4
CCOC(=O)c1oc2ccccc2c1NC(=O)COc1cccc(OC)c1 | 14.2
COc1ccc(CC2(CO)CCN(C(=O)NCc3ccccc3)CC2)cc1 | 10.4
Cc1ccc(C(=O)Cn2c(=N)n(CCN3CCOCC3)c3ccccc32)cc1.[Br-] | -20.3
c1ccc(CSc2nnc3c(n2)OC(c2ccco2)Nc2ccccc2-3)cc1 (centres unmarked) | 14.9
COc1ccc(CCNC(=O)Cn2c(=O)n(CC3CCCO3)c(=O)c3ccccc32)cc1OC (centres unmarked) | 3.58
C=CC[C@@H](C)CC(=O)C(CCCN=[N+]=[N-])SOOc1ccccc1 (some centres unmarked) | 11.2
O=C(Nc1ccccc1C(=O)N1CCCCC1)c1ccc(Cl)cc1Cl | -79.6
O=C(CCCc1ccccc1)NCc1ccc2c(c1)OCO2 | 8.58
S=c1[nH]cnc2scc(-c3ccc(Cl)cc3)c12 | 10.5
O=[N+]([O-])c1ccc(S(=O)(=O)N2CCN(c3ccnc4cc(Cl)ccc34)CC2)cc1 | -77.8
Cc1cccn2c(=O)c3cc(C(=O)NCCCn4ccnc4)n(C)c3nc12 | 2.55
COc1ccc(CC2(CO)CCN(Cc3ccc(OC(F)(F)F)cc3)CC2)cc1 | -57.5
Cc1cc2nn(-c3ccc(Cl)cc3)nc2cc1N | 14
CSc1ccccc1NS(=O)(=O)c1cccc2nonc12 | 7.17
COc1ccc(N2CCN(CC(O)COc3ccc(F)cc3)CC2)cc1.Cl (centres unmarked) | -47.8
CCN(CC)S(=O)(=O)c1cc(C(=O)Nc2cccnc2)ccc1Cl | -40.3
